{"source": "paper doi:10.1101/2024.03.05.583629"}
{"biological_target": "pT7_6His-AlfaTag-HOXD13 (human, UniProt P35453 263-343)", "sequence (P35453 263-343)": "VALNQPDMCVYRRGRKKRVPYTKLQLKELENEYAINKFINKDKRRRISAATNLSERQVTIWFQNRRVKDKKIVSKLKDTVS", "assay": "PADIT-seq", "settings": "dsDNA, one strand shown", "units": {"binding signal": "log2FC"}}
{"sequence": "CTCGAGGATATCAAGATCTGGCCTCGGCGCCTTAAAAGGAACCTCTAGCTAGCCGACTCACTATAGGGATAATCGCCCTGAGCAAAGACC", "binding signal": "0.578 ± 0.0742"}
{"sequence": "CTCGAGGATATCAAGATCTGGCCTCGGCGCGATAGCGGGAACCTCTAGCTAGCCGACTCACTATAGGGATAATCGCCCTGAGCAAAGACC", "binding signal": "-0.758 ± 0.131"}
{"sequence": "CTCGAGGATATCAAGATCTGGCCTCGGCGAGTTAAAAGGAACCTCTAGCTAGCCGACTCACTATAGGGATAATCGCCCTGAGCAAAGACC", "binding signal": "0.985 ± 0.0828"}
{"sequence": "CTCGAGGATATCAAGATCTGGCCTCGGCTTACCACGCGGAACCTCTAGCTAGCCGACTCACTATAGGGATAATCGCCCTGAGCAAAGACC", "binding signal": "-1.03 ± 0.114"}
{"sequence": "CTCGAGGATATCAAGATCTGGCCTCGGCATTTTAATTGGAACCTCTAGCTAGCCGACTCACTATAGGGATAATCGCCCTGAGCAAAGACC", "binding signal": "2.74 ± 0.0827"}
{"sequence": "CTCGAGGATATCAAGATCTGGCCTCGGCTTTTTACAAGGAACCTCTAGCTAGCCGACTCACTATAGGGATAATCGCCCTGAGCAAAGACC", "binding signal": "3.28 ± 0.0787"}
{"sequence": "CTCGAGGATATCAAGATCTGGCCTCGGCGTTTTACCTGGAACCTCTAGCTAGCCGACTCACTATAGGGATAATCGCCCTGAGCAAAGACC", "binding signal": "-0.352 ± 0.118"}
{"sequence": "CTCGAGGATATCAAGATCTGGCCTCGGCCGCCCATCTGGAACCTCTAGCTAGCCGACTCACTATAGGGATAATCGCCCTGAGCAAAGACC", "binding signal": "-0.946 ± 0.119"}
{"sequence": "CTCGAGGATATCAAGATCTGGCCTCGGCTGCGTAAAAGGAACCTCTAGCTAGCCGACTCACTATAGGGATAATCGCCCTGAGCAAAGACC", "binding signal": "1.22 ± 0.0881"}
{"sequence": "CTCGAGGATATCAAGATCTGGCCTCGGCCGCCCAGAAGGAACCTCTAGCTAGCCGACTCACTATAGGGATAATCGCCCTGAGCAAAGACC", "binding signal": "-1.09 ± 0.133"}
{"sequence": "CTCGAGGATATCAAGATCTGGCCTCGGCGTACTAAAAGGAACCTCTAGCTAGCCGACTCACTATAGGGATAATCGCCCTGAGCAAAGACC", "binding signal": "0.47 ± 0.0814"}
{"sequence": "CTCGAGGATATCAAGATCTGGCCTCGGCCGCCCATTTGGAACCTCTAGCTAGCCGACTCACTATAGGGATAATCGCCCTGAGCAAAGACC", "binding signal": "-0.832 ± 0.113"}
{"sequence": "CTCGAGGATATCAAGATCTGGCCTCGGCTTTTTATGAGGAACCTCTAGCTAGCCGACTCACTATAGGGATAATCGCCCTGAGCAAAGACC", "binding signal": "3.46 ± 0.0792"}
{"sequence": "CTCGAGGATATCAAGATCTGGCCTCGGCTGCCTAAAAGGAACCTCTAGCTAGCCGACTCACTATAGGGATAATCGCCCTGAGCAAAGACC", "binding signal": "-0.51 ± 0.109"}
{"sequence": "CTCGAGGATATCAAGATCTGGCCTCGGCCTTTTACTTGGAACCTCTAGCTAGCCGACTCACTATAGGGATAATCGCCCTGAGCAAAGACC", "binding signal": "0.95 ± 0.0821"}
{"sequence": "CTCGAGGATATCAAGATCTGGCCTCGGCGTTATAAAAGGAACCTCTAGCTAGCCGACTCACTATAGGGATAATCGCCCTGAGCAAAGACC", "binding signal": "2.4 ± 0.0697"}
{"sequence": "CTCGAGGATATCAAGATCTGGCCTCGGCTAACTAAAAGGAACCTCTAGCTAGCCGACTCACTATAGGGATAATCGCCCTGAGCAAAGACC", "binding signal": "-0.24 ± 0.119"}
{"sequence": "CTCGAGGATATCAAGATCTGGCCTCGGCCTCCTAAAAGGAACCTCTAGCTAGCCGACTCACTATAGGGATAATCGCCCTGAGCAAAGACC", "binding signal": "0.715 ± 0.108"}
{"sequence": "CTCGAGGATATCAAGATCTGGCCTCGGCCTAATAAAAGGAACCTCTAGCTAGCCGACTCACTATAGGGATAATCGCCCTGAGCAAAGACC", "binding signal": "3.06 ± 0.0911"}
{"sequence": "CTCGAGGATATCAAGATCTGGCCTCGGCGTTCTAAAAGGAACCTCTAGCTAGCCGACTCACTATAGGGATAATCGCCCTGAGCAAAGACC", "binding signal": "-0.197 ± 0.0802"}
{"sequence": "CTCGAGGATATCAAGATCTGGCCTCGGCCTGATAAAAGGAACCTCTAGCTAGCCGACTCACTATAGGGATAATCGCCCTGAGCAAAGACC", "binding signal": "1.73 ± 0.0914"}
{"sequence": "CTCGAGGATATCAAGATCTGGCCTCGGCAACTGGGCGGGAACCTCTAGCTAGCCGACTCACTATAGGGATAATCGCCCTGAGCAAAGACC", "binding signal": "-0.923 ± 0.12"}
{"sequence": "CTCGAGGATATCAAGATCTGGCCTCGGCGTTTTACTGGGAACCTCTAGCTAGCCGACTCACTATAGGGATAATCGCCCTGAGCAAAGACC", "binding signal": "2.76 ± 0.0911"}
{"sequence": "CTCGAGGATATCAAGATCTGGCCTCGGCTCTCCACGCGGAACCTCTAGCTAGCCGACTCACTATAGGGATAATCGCCCTGAGCAAAGACC", "binding signal": "-0.925 ± 0.119"}
{"sequence": "CTCGAGGATATCAAGATCTGGCCTCGGCAGCCTAAAAGGAACCTCTAGCTAGCCGACTCACTATAGGGATAATCGCCCTGAGCAAAGACC", "binding signal": "-0.607 ± 0.118"}
{"sequence": "CTCGAGGATATCAAGATCTGGCCTCGGCACCCTAAAAGGAACCTCTAGCTAGCCGACTCACTATAGGGATAATCGCCCTGAGCAAAGACC", "binding signal": "0.642 ± 0.0968"}
